# Measurements as given in the supplement of paper PMC10849652.
# Targets with a hit are over-represented here; the source holds about 7,900 in all. About 0.6% of all pairs of compound and target were hits. Unmarked numbers belong to inactive results.
# Experiments:
# Assay in all cases: log2 fold change, soluble protein after heating vs DMSO (PISA); higher = thermal stabilisation; K562 cells, 10 uM, 30 min; active = over 0.2 and 3.5 SD of the protein, either way, in both replicates (recomputed)
# erlotinib = compound: C#Cc1cccc(Nc2ncnc3cc(OCCOC)c(OCCOC)cc23)c1 [erlotinib]
# Procedure, shortened: (§1)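 Soluble protein was quantified by TMTpro 16plex LC-MS/MS after channel sums were equalised. It was obtained as the supernatant after 21,000xg for 90 min from pooled aliquots of K562 cells (2×10^6 cells/mL, 10 μM compound, 30 min) heated for 3 min across 48°C-58°C and extracted in PBS with 0.5% NP-40 at 4°C. Thermal stability values are relative to control samples and come from duplicates. They are given as log2 fold changes.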
# [1] = compound: C/C(=N\NC(=O)C1=CC(=CC=C1)S(=O)(=O)N2CCOCC2)/C3=C(C=CC(=C3)Cl)O
# Procedure, shortened: as §1
# [2] = compound: C1=CC(=C(C=C1Cl)C2=NC3=NC=CN=C3C(=N2)NC4=CC=NC=C4)F
# Procedure, shortened: as §1
# [3] = compound: C1=CC(=CC=C1C2=NC3=C(N2)C=C(C=C3)C(=O)N)OC4=CC=C(C=C4)Cl
# Procedure, shortened: as §1
# [4] = compound: C1=CC2=C(C=CC(=C2)/C=C\3/C(=O)NC(=NCC4=CC=CS4)S3)N=C1
# Procedure, shortened: as §1
# [5] = compound: C1=CC2=NC=CN=C2C=C1/C=C/3\C(=O)NC(=O)S3
# Procedure, shortened: as §1
# [6] = compound: C1=CC=C(C=C1)C2=NC(=C(N2)C3=CC=NC=C3)C4=CC(=C(C=C4)Cl)O
# Procedure, shortened: as §1
# [7] = compound: C1=CC=C2C(=C1)C3=NNC4=CC=CC(=C43)C2=O
# Procedure, shortened: as §1
# [8] = compound: C1CCN(C1)C(=O)NC2=CC=CC(=C2)NC3=NC=C(C(=N3)NCCC4=CN=CN4)Br
# Procedure, shortened: as §1
# [9] = compound: C1CN(CCC1(CC2=CC=C(C=C2)Cl)N)C3=NC=NC4=C3C=CN4
# Procedure, shortened: as §1
# IRAK-1-4 Inhibitor I = compound: C1COCCN1CCN2C3=CC=CC=C3N=C2NC(=O)C4=CC(=CC=C4)[N+](=O)[O-] [IRAK-1-4 Inhibitor I]
# Procedure, shortened: as §1
# ibrutinib = compound: C=CC(=O)N1CCC[C@@H](n2nc(-c3ccc(Oc4ccccc4)cc3)c3c(N)ncnc32)C1 [ibrutinib]
# Procedure, shortened: as §1
# [10] = compound: CC(=O)c1cnc2ccc(-c3cc(Cl)c(O)c(Cl)c3)nc2c1N[C@H]1CC[C@H](CN(C)C)CC1
# Procedure, shortened: as §1
# ralimetinib = compound: CC(C)(C)Cn1c(N)nc2ccc(-c3[nH]c(C(C)(C)C)nc3-c3ccc(F)cc3)nc21 [ralimetinib]
# Procedure, shortened: as §1
# [11] = compound: CC(C)(O)CC(=O)NCCn1ccc2ncnc(Nc3ccc(Oc4cccc(C(F)(F)F)c4)c(Cl)c3)c21
# Procedure, shortened: as §1
# [12] = compound: CC(C)C1=C2N=C(C=C(N2N=C1)NCC3=CC=CC=C3)NCCCCCCN
# Procedure, shortened: as §1
# [13] = compound: CC(C)C[C@@H](C=O)NC(=O)[C@H](CC(C)C)NC(=O)[C@H](CC(C)C)NC(=O)OCc1ccccc1
# Procedure, shortened: as §1
# pinometostat = compound: CC(C)N(C[C@H]1O[C@@H](n2cnc3c(N)ncnc32)[C@H](O)[C@@H]1O)[C@H]1C[C@@H](CCc2nc3cc(C(C)(C)C)ccc3[nH]2)C1 [pinometostat]
# Procedure, shortened: as §1
# [14] = compound: CC1=C(C(CC(=O)N1)C2=CC=C(C=C2)C(F)(F)F)C(=O)NC3=C(C=C4C(=C3)C=NN4)F
# Procedure, shortened: as §1
# [15] = compound: CC1=C(C2=C(C=C1)C(=O)C3=CC=CC=C3N2CCCN)C
# Procedure, shortened: as §1
# UniProt O75882, sequence (O75882 whole entry, looked up): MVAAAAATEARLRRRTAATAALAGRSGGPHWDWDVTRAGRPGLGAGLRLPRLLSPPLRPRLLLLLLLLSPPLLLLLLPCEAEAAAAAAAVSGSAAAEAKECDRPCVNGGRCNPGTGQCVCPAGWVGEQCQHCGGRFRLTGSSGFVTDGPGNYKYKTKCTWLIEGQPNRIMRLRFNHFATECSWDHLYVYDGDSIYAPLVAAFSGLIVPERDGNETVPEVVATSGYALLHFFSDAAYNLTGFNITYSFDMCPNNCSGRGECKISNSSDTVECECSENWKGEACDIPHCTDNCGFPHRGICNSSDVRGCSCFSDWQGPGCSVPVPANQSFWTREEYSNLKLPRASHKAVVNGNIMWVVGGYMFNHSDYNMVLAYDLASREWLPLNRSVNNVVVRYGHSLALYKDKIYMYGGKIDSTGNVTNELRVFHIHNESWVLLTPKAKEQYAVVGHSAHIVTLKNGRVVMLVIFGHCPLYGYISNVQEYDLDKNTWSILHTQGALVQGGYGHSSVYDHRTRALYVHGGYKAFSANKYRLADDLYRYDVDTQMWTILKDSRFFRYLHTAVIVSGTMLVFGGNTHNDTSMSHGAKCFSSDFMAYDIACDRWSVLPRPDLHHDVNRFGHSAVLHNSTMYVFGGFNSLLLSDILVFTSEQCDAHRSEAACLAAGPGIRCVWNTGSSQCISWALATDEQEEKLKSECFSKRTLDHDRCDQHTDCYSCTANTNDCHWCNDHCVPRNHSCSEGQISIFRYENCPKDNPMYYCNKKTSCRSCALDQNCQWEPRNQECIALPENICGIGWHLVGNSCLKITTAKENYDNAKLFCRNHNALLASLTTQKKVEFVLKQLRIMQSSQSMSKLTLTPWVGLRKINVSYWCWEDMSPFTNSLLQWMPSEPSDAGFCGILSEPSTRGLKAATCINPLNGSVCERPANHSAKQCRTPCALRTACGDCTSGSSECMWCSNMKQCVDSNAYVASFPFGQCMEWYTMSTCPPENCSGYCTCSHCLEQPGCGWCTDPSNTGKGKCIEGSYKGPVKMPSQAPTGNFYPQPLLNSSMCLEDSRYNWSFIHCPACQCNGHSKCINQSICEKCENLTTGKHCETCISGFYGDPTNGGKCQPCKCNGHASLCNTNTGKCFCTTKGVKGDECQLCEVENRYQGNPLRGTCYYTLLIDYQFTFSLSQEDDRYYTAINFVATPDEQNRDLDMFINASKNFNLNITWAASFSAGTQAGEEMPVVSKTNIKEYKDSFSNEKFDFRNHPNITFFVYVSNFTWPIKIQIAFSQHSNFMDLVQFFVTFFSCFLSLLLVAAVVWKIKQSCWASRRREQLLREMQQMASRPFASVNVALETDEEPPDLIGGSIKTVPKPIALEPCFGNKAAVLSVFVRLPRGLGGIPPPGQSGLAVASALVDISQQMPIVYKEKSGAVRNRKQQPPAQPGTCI
# UniProt P55196, sequence (P55196 whole entry, looked up): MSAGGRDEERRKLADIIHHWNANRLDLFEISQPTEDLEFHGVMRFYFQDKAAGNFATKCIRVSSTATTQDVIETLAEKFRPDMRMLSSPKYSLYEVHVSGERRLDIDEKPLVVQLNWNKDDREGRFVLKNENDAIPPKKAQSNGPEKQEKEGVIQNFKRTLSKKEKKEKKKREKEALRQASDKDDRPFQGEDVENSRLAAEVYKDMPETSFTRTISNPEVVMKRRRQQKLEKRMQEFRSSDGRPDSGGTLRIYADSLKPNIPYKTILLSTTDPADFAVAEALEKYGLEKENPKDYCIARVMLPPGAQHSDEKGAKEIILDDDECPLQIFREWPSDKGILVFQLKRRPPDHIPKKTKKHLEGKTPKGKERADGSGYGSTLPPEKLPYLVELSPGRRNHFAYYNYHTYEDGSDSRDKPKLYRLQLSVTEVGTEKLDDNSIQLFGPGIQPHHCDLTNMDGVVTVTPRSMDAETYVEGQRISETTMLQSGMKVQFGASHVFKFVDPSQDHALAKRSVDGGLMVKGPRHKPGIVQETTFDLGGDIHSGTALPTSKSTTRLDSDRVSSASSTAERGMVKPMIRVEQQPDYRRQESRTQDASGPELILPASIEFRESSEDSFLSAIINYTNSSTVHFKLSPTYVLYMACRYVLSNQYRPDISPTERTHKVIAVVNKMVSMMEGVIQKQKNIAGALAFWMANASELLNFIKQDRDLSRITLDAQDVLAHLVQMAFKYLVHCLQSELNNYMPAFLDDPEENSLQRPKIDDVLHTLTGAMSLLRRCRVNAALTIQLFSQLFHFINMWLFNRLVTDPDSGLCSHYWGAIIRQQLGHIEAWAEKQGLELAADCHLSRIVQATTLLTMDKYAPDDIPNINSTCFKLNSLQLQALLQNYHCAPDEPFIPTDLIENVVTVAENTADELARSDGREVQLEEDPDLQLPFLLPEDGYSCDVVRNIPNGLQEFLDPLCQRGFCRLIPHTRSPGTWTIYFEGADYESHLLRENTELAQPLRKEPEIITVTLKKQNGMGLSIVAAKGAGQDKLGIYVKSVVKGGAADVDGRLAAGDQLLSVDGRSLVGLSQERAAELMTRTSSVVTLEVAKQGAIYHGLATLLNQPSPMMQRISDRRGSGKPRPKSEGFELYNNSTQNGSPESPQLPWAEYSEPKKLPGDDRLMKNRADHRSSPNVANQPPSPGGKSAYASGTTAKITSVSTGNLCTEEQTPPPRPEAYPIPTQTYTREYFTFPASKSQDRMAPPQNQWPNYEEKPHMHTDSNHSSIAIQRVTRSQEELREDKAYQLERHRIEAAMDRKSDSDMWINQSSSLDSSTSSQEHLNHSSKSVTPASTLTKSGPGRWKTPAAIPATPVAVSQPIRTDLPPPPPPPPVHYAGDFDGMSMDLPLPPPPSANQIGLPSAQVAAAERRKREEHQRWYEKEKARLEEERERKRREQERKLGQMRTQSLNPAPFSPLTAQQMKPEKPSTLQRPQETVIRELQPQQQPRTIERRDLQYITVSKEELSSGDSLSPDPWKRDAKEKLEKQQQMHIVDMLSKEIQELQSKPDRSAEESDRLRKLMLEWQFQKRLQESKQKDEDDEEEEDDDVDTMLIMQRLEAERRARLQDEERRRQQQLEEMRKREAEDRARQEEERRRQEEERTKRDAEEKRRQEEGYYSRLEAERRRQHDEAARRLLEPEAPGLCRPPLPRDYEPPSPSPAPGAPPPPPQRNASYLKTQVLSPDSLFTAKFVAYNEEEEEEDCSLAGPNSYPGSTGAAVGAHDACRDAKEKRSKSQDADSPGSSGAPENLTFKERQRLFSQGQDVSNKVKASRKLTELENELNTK
# UniProt Q9UKG1, sequence (Q9UKG1 whole entry, looked up): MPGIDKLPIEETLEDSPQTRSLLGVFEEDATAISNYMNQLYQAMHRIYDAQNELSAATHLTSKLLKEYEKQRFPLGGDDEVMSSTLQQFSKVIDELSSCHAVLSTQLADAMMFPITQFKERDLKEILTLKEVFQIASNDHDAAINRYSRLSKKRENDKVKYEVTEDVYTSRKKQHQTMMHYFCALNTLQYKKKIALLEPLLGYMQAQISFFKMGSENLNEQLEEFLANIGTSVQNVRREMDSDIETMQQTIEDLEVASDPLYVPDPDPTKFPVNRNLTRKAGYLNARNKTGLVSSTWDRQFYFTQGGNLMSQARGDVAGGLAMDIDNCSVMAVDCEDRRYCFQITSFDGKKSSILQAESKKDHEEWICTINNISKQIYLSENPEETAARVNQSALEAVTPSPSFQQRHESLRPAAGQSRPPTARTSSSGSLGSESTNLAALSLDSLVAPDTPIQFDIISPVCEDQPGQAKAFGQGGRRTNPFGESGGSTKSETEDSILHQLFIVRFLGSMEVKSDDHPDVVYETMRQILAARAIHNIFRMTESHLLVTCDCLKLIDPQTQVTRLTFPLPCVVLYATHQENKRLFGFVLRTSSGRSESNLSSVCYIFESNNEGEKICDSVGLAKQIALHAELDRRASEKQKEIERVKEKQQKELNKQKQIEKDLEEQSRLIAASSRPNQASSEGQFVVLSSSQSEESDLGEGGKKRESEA
# UniProt O15254, sequence (O15254 whole entry, looked up): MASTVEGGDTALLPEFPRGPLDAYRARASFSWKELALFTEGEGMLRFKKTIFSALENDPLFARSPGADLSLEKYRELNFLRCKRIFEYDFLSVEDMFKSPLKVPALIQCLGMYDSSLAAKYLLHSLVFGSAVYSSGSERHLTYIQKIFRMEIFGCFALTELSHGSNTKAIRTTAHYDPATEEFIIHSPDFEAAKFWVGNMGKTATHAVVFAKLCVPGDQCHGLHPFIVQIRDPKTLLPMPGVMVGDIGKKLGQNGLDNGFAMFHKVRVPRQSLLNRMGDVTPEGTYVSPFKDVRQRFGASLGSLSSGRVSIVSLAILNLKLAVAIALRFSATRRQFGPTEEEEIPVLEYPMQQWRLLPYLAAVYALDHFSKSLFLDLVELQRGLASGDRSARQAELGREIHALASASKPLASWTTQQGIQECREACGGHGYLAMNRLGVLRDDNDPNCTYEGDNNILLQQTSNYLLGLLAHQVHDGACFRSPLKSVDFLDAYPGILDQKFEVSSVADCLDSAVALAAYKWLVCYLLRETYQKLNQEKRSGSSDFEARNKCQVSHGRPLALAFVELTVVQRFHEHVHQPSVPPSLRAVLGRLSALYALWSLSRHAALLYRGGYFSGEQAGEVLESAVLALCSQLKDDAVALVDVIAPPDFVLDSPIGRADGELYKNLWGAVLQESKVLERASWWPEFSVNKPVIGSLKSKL
# UniProt P18846, sequence (P18846 whole entry, looked up): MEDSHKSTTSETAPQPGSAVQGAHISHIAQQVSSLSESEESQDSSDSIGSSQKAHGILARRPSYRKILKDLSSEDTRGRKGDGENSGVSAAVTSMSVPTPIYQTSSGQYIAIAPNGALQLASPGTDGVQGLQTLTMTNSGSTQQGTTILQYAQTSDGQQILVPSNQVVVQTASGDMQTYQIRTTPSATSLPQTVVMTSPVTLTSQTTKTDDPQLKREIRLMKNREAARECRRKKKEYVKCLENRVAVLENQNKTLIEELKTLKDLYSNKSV
# UniProt P55008, sequence (P55008 whole entry, looked up): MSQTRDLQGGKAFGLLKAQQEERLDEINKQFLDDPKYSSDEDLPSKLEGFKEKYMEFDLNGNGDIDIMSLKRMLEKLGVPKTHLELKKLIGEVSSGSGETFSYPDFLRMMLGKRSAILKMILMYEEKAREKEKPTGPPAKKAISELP
Target,log2 fold change (erlotinib),log2 fold change [1],log2 fold change [2],log2 fold change [3],log2 fold change [4],log2 fold change [5],log2 fold change [6],log2 fold change [7],log2 fold change [8],log2 fold change [9],log2 fold change (IRAK-1-4 Inhibitor I),log2 fold change (ibrutinib),log2 fold change [10],log2 fold change (ralimetinib),log2 fold change [11],log2 fold change [12],log2 fold change [13],log2 fold change (pinometostat),log2 fold change [14],log2 fold change [15]
ARL3 (UniProt P36405),-0.009,0.007,0.033,-0.037,0.046,0.007,0.019,-0.015,-0.026,0.041,0.049,-0.01,-0.033,-0.042,-0.034,0.065,-0.057,-0.029,0.002,0.017
ACTBL2 (UniProt Q562R1),-0.247,-0.805,0.093,0.025,-0.419,-0.215,0.047,0.147,,,,0,-0.156,0.351,0.132,0.372,0.195,,0.406,
APOBEC3G (UniProt Q9HC16),-0.087,0.027,-0.124,0.047,-0.005,0.056,-0.056,0.109,0.181,-0.362,-0.064,0.103,-0.111,0.128,0.075,0.046,0.077,0.11,-0.09,-0.492 (active)
BRAF (UniProt P15056),0.031,0.057,0.034,0.007,0.08,-0.012,,-0.054,-0.088,0.024,-0.025,0.002,,0.019,,-0.044,-0.031,0.047,0.003,0.056
AP2A1 (UniProt O95782),-0.019,0.012,-0.035,0.003,-0.041,0.003,0.057,-0.381 (active),-0.527 (active),-0.038,-0.054,0.01,-0.14,0.052,0.027,0.023,-0.06,0,0.01,0.081
AIF1 (UniProt P55008),0.155,-0.02,0.09,0.08,-0.051,0.093,0.058,-0.126,,,,0.012,0.028,-0.112,0.035,-0.033,0.07,,,
BAD (UniProt Q92934),0.049,0.079,0.022,0.124,0.083,0.023,0.01,0.025,,,0.057,0.024,-0.061,-0.054,0.077,-0.04,-0.041,0.012,0.065,
ACOX3 (UniProt O15254),0.158,-0.157,-0.068,0.007,-0.122,-0.026,,0.071,0.153,0.054,0.095,0.035,-0.177,,0.061,0.022,,-0.021,-0.081,-0.051
ATRN (UniProt O75882),0.006,0.037,-0.113,-0.148,0.098,0.04,,-0.166,-0.052,0.018,-0.084,0.083,0.012,,-0.02,0.033,,0.079,-0.08,0.044
APPL1 (UniProt Q9UKG1),-0.049,0.162,0.055,0.012,0.055,0.016,0.038,-0.029,0.014,0.003,0.016,-0.067,-0.074,-0.024,0.037,0.006,0.069,0.059,-0.15,-0.011
AGO1 (UniProt Q9UL18),0.031,-0.061,0.05,-0.091,0.032,0.005,0.01,-0.08,-0.008,0.046,0.02,0.05,0.019,-0.023,-0.001,-0.01,0.07,0.061,0.144,0.076
ATP6V1C1 (UniProt P21283),-0.103,0.02,-0.135,-0.021,-0.011,0.046,-0.244,0.045,-0.067,-0.227,-0.102,-0.041,-0.074,0.036,0.039,-0.008,0.052,0.068,0.032,-0.037
AFDN isoform 1 (UniProt P55196),-0.008,0.072,0.002,-0.003,-0.136,-0.018,-0.082,-0.005,,,-0.046,-0.015,-0.102,-0.12,-0.048,-0.001,0.002,-0.072,,
ATF1 (UniProt P18846),-0.058,0.244,0.129,-0.054,-0.221,0.023,,0.039,-0.117,-0.024,,-0.02,-0.02,,-0.07,0.081,,,-0.04,-0.127
ASB6 (UniProt Q9NWX5),-0.024,-0.603 (active),-0.263,-0.067,0.184,-0.084,0.101,-0.032,,,0.106,-0.108,0.039,0.343,-0.274,-0.055,0.069,-0.031,0.059,
ASS1 (UniProt P00966),0.059,0.301 (active),-0.05,0.008,-0.003,0.036,0.012,0.118,0.103,-0.037,,0.05,-0.155,-0.022,-0.064,-0.122,0.006,,-0.071,-0.021
BSCL2 isoform 4 (UniProt Q96G97),-0.024,0.088,-0.016,0.052,0.06,-0.012,,-0.045,0.045,-0.001,,0.069,-0.109,,0.003,-0.219,,,-0.122,0.023
ARHGAP25 isoform 4 (UniProt P42331),0.07,0.165,0.109,-0.284,0.042,-0.192,,-0.062,0.052,-0.147,,-0.064,-0.16,,-0.465,-0.961 (active),,,-0.418,0.066
